System: Vero E6 infected with SARS-CoV-2
Test: inhibition of SARS-CoV-2 cytopathic effect; higher = more antiviral protection, active = above 15
Conditions: 48 h

Measured: inhibition of SARS-CoV-2 cytopathic effect

CC(C)(O)c1ccccc1CC[C@@H](SCC1(CC(=O)O)CC1)c1cccc(/C=C/c2ccc3ccc(Cl)cc3n2)c1 [montelukast]
inactive: 1 nM 0.18% | 8.33 nM 0.4% | 100 nM -0.23% | 833.33 nM -0.66% | 10000 nM -4.23%

CCOc1ccc2nc3cc(N)ccc3c(N)c2c1 [ethacridine-lactate-monohydrate]
inactive: 1 nM -0.84% | 8.33 nM 0.62% | 100 nM 0.77% | 833.33 nM -1.28% | 10000 nM 0.22%

O=C1NC(=O)C(c2ccccc2)(c2ccccc2)N1 [phenytoin]
inactive: 1 nM -2.48% | 8.33 nM 0.49% | 100 nM -0.76% | 833.33 nM -0.84% | 10000 nM 0.37%

Cc1cc(NC(=O)C(c2ccccc2)N2CCCc3ccccc32)no1 (stereo not given)
inactive: 1 nM 0.33% | 8.33 nM -0.92% | 100 nM 1.85% | 833.33 nM 0.35% | 10000 nM 3.91%

O=C(c1ccc(F)cc1)C1CCN(CCn2c(=S)[nH]c3ccccc3c2=O)CC1 [altanserin]
inactive: 1 nM -0.65% | 8.33 nM 0.82% | 100 nM 0.34% | 833.33 nM 2.37% | 10000 nM 1%

CNC[C@@H]1CC[C@@H](N)[C@@H](O[C@H]2[C@H](O)[C@@H](O[C@H]3OC[C@](C)(O)[C@H](NC)[C@H]3O)[C@H](N)C[C@@H]2N)O1 [micronomicin]
inactive: 1 nM 0.04% | 8.33 nM 1.42% | 100 nM 0.72% | 833.33 nM 3.66% | 10000 nM -0.03%

CCC(=O)OCN1C(=O)C=CC1=O
inactive: 1 nM -0.55% | 8.33 nM 0.83% | 100 nM 0.41% | 833.33 nM 1.73% | 10000 nM 1.22%

CCOC(=O)[C@H](Cc1ccc([N+](=O)[O-])cc1)NC(=O)c1ccccc1
inactive: 1 nM 0.55% | 8.33 nM 1.63% | 100 nM 2.6% | 833.33 nM -1.21% | 10000 nM 0.3%

C[C@]12CC[C@H]3[C@@H](CCC4=CC(=O)CC[C@@]43C)[C@@H]1CC[C@@H]2O
inactive: 1 nM 0.04% | 8.33 nM 2.66% | 100 nM 3.91% | 833.33 nM -1.25% | 10000 nM -0.6%

Cn1cc([S+](C)[O-])c(=O)c2ccc(F)cc21 (stereo not given) [flosequinan]
inactive: 1 nM -1.94% | 8.33 nM -0.91% | 100 nM 0.34% | 833.33 nM 2.01% | 10000 nM 0.19%

CN(C)CCCOc1nn(Cc2ccccc2)c2ccccc12 [benzydamine]
inactive: 1 nM 1.21% | 8.33 nM 2.44% | 100 nM 2.33% | 833.33 nM 0.09% | 10000 nM -0.14%

CCOc1ccc2ccccc2c1C(=O)N[C@@H]1C(=O)N2[C@@H]1SC(C)(C)[C@@H]2C(=O)O [nafcillin]
inactive: 1 nM -2.44% | 8.33 nM 1.27% | 100 nM -1.26% | 833.33 nM -1.73% | 10000 nM -0.95%

COc1ccc(C(C)=O)c(O)c1 [paeonol]
inactive: 1 nM 1.08% | 8.33 nM 1.99% | 100 nM 2.76% | 833.33 nM 0.69% | 10000 nM -4.98%

Fc1ccc(Cn2c(NC3CCNCC3)nc3ccccc32)cc1 [tecastemizole]
inactive: 1 nM -7.23% | 8.33 nM -9.9% | 100 nM -11.8% | 833.33 nM -8.85% | 10000 nM -8.1%

COc1cc2nc(N3CCN(C(=O)COc4c(OC)cccc4C(C)C)CC3)nc(N)c2cc1OC
inactive: 1 nM 0.49% | 8.33 nM 0.12% | 100 nM 3.19% | 833.33 nM 3.59% | 10000 nM 1.29%

CC(C)(N)C(=O)N[C@H](COCc1ccccc1)C(=O)N1CCC2(CC1)CN(S(C)(=O)=O)c1ccccc12 [ibutamoren]
inactive: 1 nM 1.85% | 8.33 nM 2.84% | 100 nM 0.93% | 833.33 nM 4.99% | 10000 nM 2.99%

Cc1[nH]c(/C=C2\C(=O)Nc3ccccc32)c(C)c1CCC(=O)O [orantinib]
inactive: 1 nM -0.96% | 8.33 nM 2.48% | 100 nM 1.61% | 833.33 nM -0.48% | 10000 nM -0.87%

CC(=O)Nc1ccc(CC(=O)O)cc1 [actarit]
inactive: 1 nM 1.96% | 8.33 nM -0.52% | 100 nM 0.35% | 833.33 nM -0.15% | 10000 nM -0.41%
